NR3A LBD binder: NR3A (human) ligand-binding domain modulation. NR3A LBD differential scanning fluorimetry, Tm shift; 0% = protein alone, 100% = glycine-bound protein. AID 1259313. 340,000 tested, 2.5% active. Tm shift relative to glycine control, % at 25 µM;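 active = melting temperature shift of at least 10% of the positive control shift, at one fixed dose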
esBAF inh: inhibitors of esBAF chromatin remodeling in mouse ES cells | 350,000 tested, 2% active | reporter increase, % at 12.5 µM | Bmi1-luciferase knock-in reporter, 24 h; 100% = twice the neutral-well signal; in the data active = activation above about 40%;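 also: 0% = median of the plate's neutral control wells and 100% = double that signal; a rise in the Bmi1 reporter signal indicates esBAF inhibition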
NadD block: blocks S. aureus nicotinate mononucleotide adenylyltransferase; AID 602399; inhibition, % at 20 µM; purified NadD enzyme, colorimetric absorbance read-out; 360,000 tested, 0.78% active; in the data active = inhibition above about 26%
SKN-1 inh: blocks SKN-1 activity in C. elegans | C. elegans VP596 Pgst-4::GFP/RFP ratio, acrylamide-induced, 24 h | inhibition, % at 21.8 µM | 360,000 tested, 0.49% active | AID 624304;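 active = interference check ratio from 0.5 to 1.5 plus GFP to RFP signal ratio inhibition reaching or exceeding a fixed threshold, cut at about 30% in these data, passing the limit was not always enough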
Vif imaging: blocks HIV Vif function; HEK293T cells, Vif self-association by quenched fluorescence, imaging, 24 h; inhibition, % at 7.49 µM; 340,000 tested, 0.35% active; in the data active = inhibition above about 50%, passing the limit was not always enough
SMARCA2 activ: SMARCA2 function activation, primary screen; MG213 cells, MMTV-luciferase reporter, dexamethasone, overnight; activation, % at 9.1 µM; 370,000 tested, 1% active; in the data active = activation above about 7.8%;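 also: 0% = vehicle wells and 100% = reference activator wells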
Starred values were filed as active, the others as inactive; x = no result given. A selection: hits, their analogues and other compounds. The true share with any hit is near 5.2%.

SMILES	NR3A LBD binder	esBAF inh	NadD block	SKN-1 inh	Vif imaging	SMARCA2 activ
CCc1nc2ccc(C(=O)NCCc3ccco3)cc2nc1CC	3.2	52.9*	7.7	26.8	-4.9	x
CN1CCN(c2nc(-c3ccccc3O)nc3ccccc23)CC1	x	x	-14.1	2.3	-1.3	2.9
CCN(CC)S(=O)(=O)c1ccc(C(=O)Nc2cc3oc4ccccc4c3cc2OC)cc1	11.0*	x	3.5	18.4	3.4	-0.9
CCOC(=O)c1c(-c2ccc(C)o2)csc1NC(=S)NC(=O)c1cccs1	18.0*	6.6	2.3	9.9	-1.7	-2.2
O=C(Nc1ccc2c(c1)OCO2)c1cc(Cl)ccn1	-0.9	44.3*	4.9	13.9	-0.3	3.9
COc1ccc(O)c(C(=O)c2cnn(-c3ccccc3)c2)c1	-2.9	52.6*	3.0	4.9	10.8	2.5
C[C@H]1CN([C@@H](C)CO)C(=O)c2cccc(NC(=O)C3CCCCC3)c2O[C@H]1CN(C)Cc1ccncc1	x	1.4	x	x	x	x
CC(=O)Oc1cc(C(=O)OCC(=O)NC23CC4CC(CC(C4)C2)C3)cc(OC(C)=O)c1OC(C)=O	1.2	-14.8	0.5	5.9	67.2*	-0.6
COc1cc2c(cc1NC(=O)CSc1nc3cc(Cl)ccc3s1)oc1ccccc12	32.1*	x	3.3	-5.9	-0.7	-2.5
O=C1CC(N(Cc2cccs2)C(=O)Nc2ccccc2)C(=O)N1c1ccc(Cl)cc1 (centres undefined)	14.0*	x	-8.6	-1.7	3.1	-2.7
Cc1noc(C)c1NC(=O)Nc1ccc2c(c1)C(=O)N([C@H](C)CO)C[C@H](C)[C@H](CN(C)C(=O)NC(C)C)OCCCC[C@H](C)O2	x	-4.2	x	x	x	x
COC(=O)c1ccc2nc(-c3cccc(Cl)c3)c(Cc3ccsc3)n2c1	x	55.2*	3.2	10.9	15.1	3.2
CCOC(=O)c1ccc(CNCc2ccc(Br)cc2)cc1	-5.0	-0.1	2.3	12.6	-0.2	-2.8
Cn1c(CCNC(=O)c2ccccc2)nc2cc(NC(=O)c3ccco3)ccc21	-2.3	22.3	2.5	-7.6	0.4	6.6
Cc1ccc(S(=O)(=O)Nc2ccc3c(c2)C(=O)N([C@H](C)CO)C[C@H](C)[C@@H](CN(C)C(=O)Nc2ccccc2)O3)cc1	x	-1.3	x	x	x	x
CC(=O)C1CCC2C3CCC4=CC(=O)C=CC4(C)C3C(=O)CC12C (centres undefined)	-5.9	-9.7	0.4	-0.3	7.9	-2.4
O=C(O)c1ccc(-c2nc(-c3ccc(Cl)cc3)cs2)cc1	-6.3	x	3.2	7.5	-6.8	3.7
COc1ccccc1-c1cnc2c(c1)C(=O)N([C@H](C)CO)C[C@@H](C)[C@H](CN(C)C(=O)c1ccncc1)O2	x	-2.7	x	x	x	x
Clc1ccc(-n2nnc(-c3cccnc3Cl)n2)cn1	-0.1	52.2*	2.1	24.5	-2.2	3.9
Cc1ccc(-c2cc(C(=O)N/N=C/c3c(C)nn(-c4ccccc4)c3C)n[nH]2)s1	14.8*	-14.4	11.3	6.3	29.8	-0.4
CN(C)CCCNC(=O)C[C@@H]1CC[C@H]2[C@H](COc3ccc(NC(=O)NC4CCCC4)cc3C(=O)N2C)O1	x	19.5	x	x	x	x
COc1cccc(S(=O)(=O)N2C[C@H](O)COC[C@H]3O[C@H](CC(=O)Nc4ccccc4)CC[C@@H]32)c1	x	-3.9	x	x	x	x
COc1ccc(CCn2c(O)cc3nn(-c4nc5ccccc5s4)c(=O)c-3c2C)cc1	1.6	x	72.7*	9.7	-7.8	-3.9
Fc1cccc(Cl)c1Cn1nnc2c(NCc3ccccn3)ncnc21	-1.3	x	0.6	4.9	-17.1	-2.8
COc1ccc(S(=O)(=O)Nc2cc(C(=O)NC(C)C)ccc2N2CCOCC2)cc1	-0.1	x	11.5	3.1	-3.6	1.7
SMILES	NR3A LBD binder	esBAF inh	NadD block	SKN-1 inh	Vif imaging	SMARCA2 activ
CN(C)CCN(C(=O)c1ccc(C(=O)c2ccccc2)cc1)c1nc2cc3c(cc2s1)OCCO3	-0.3	7.5	-2.1	2.4	-5.0	-0.2
CC(=O)Nc1ccccc1N(CC(O)Cn1c2ccccc2c2ccccc21)S(=O)(=O)c1ccc(C)cc1 (centres undefined)	12.6*	x	8.1	16.7	3.7	-3.4
c1ccc(-c2ccc3ccccc3n2)cc1	31.9*	36.9	3.0	24.5	-8.9	-0.3
CS(=O)(=O)Nc1ccc2c(c1)[C@H]1C[C@@H](CC(=O)NCc3ccc(Oc4ccccc4)cc3)O[C@H](CO)[C@H]1O2	x	12.5	x	x	x	x
C[C@H](CO)N1C[C@H](C)[C@@H](CN(C)Cc2ccc3c(c2)OCO3)Oc2ccc(NS(C)(=O)=O)cc2CC1=O	x	1.6	x	x	x	x
Clc1ccccc1-c1csc(Nc2cccnc2)n1	-0.2	63.1*	-1.7	15.8	0.6	-1.3
CC1CCCC(C)N1C(=O)c1cc(-c2cccs2)on1 (centres undefined)	0.6	48.1*	-5.8	12.0	-4.7	-0.1
Cc1ccc(C(=O)O)cc1NC(=S)NC(=O)c1ccc(-c2ccccc2)cc1	6.4	62.1*	6.9	-1.7	2.5	2.4
C[C@H](CO)N1C[C@H](C)[C@H](CN(C)Cc2ccccc2)OCc2cnnn2CCCC1=O	x	-2.1	x	x	x	x
C=CCc1cccc2cc(C(=O)Nc3ccc(S(=O)(=O)Nc4nnc(CC)s4)cc3)c(=O)oc12	-9.2	x	49.9*	1.4	-3.2	0.6
CN(C)C(=O)[C@H]1[C@H](CO)[C@H]2Cn3c(ccc(-c4ccccc4F)c3=O)[C@@H]1N2C	x	4.0	x	x	x	x
CN1C(=O)c2cc(NC(=O)C3CCCC3)ccc2OC[C@H]2O[C@@H](CC(=O)NCC(F)(F)F)CC[C@H]21	x	-6.0	x	x	x	x
O=C(N/N=C/c1c[nH]c2ccccc12)c1ccn(Cc2ccc(Cl)cc2Cl)n1	2.3	-2.1	23.7	5.9	-6.7	-2.2
O=c1c2ccccc2nnn1CSc1nnc(Nc2ccccc2)s1	1.3	24.5	1.9	-30.4	50.6*	1.7
O=C(CCc1nc2ccccc2c(=O)[nH]1)Nc1nc(-c2cccs2)cs1	x	12.6	10.2	2.3	-7.3	-2.8
Cc1ccc(C)c(-c2cc(C(=O)Nc3sc(C)c(C)c3C(N)=O)c3ccccc3n2)c1	14.1*	2.4	34.7*	4.7	-13.4	-4.6
COc1ccc2nc(C(F)(F)C(F)(F)F)c(C#N)c(N)c2c1	21.9*	-9.2	-4.9	11.5	-8.6	-1.1
CC(C)CCCCCCNC(=S)Nc1ccc(S(=O)(=O)N2CCOCC2)cc1	26.5*	x	-7.2	4.8	-10.5	-2.5
Cc1nc2cc(NC(=O)c3ccc(Br)s3)ccc2s1	24.8*	70.3*	-9.8	0.8	-38.2	1.2
CCS(=O)(=O)N1Cc2ccccc2CC1C(=O)Nc1ccc(OC)c(OC)c1 (centres undefined)	0.5	1.3	-12.9	16.6	-8.5	1.3
CN1CCN(S(=O)(=O)c2cccc(C(=O)Nc3cccc([N+](=O)[O-])c3)c2)CC1	16.9*	x	-4.9	3.2	-17.5	4.7
Cc1c(C(=O)NNC(=O)c2ccccc2O)oc2ccccc12	x	59.0*	4.1	8.3	1.2	-1.8
COc1cc2c(cc1OC)CN(c1ccc(C(F)(F)F)cn1)CC2	1.6	41.4*	5.6	-22.4	16.4	-1.8
CCOC(=O)c1cc2sccc2n1CC(=O)N1c2ccccc2CC1C (centres undefined)	12.0*	x	1.5	4.6	2.4	3.0
CCN(CCNC(=O)Nc1ccc(Cl)cc1)c1ccccc1	22.3*	x	-4.4	8.7	-2.6	-3.2

Source: PubChem (several laboratories)
